# Reference: paper PMC4336329 (PLoS ONE, 2015)
# Among all 310,000 compounds or so, about 14,000 (4.5%) showed an effect of 50% or more. Effects have a minus sign here. The sample holds strong results, similar compounds and a random draw of the others, so the mix is not that of the screen.
# Molecular target: human ether-à-go-go-related gene (hERG) potassium channel (human, UniProt Q12809)
# Assay: primary screen, population patch clamp on CHO cells stably expressing hERG; higher = less effect of the substance
# 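Also: peak tail current of the secondary pulse compared with the same well before compound.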
# Chain of human ether-à-go-go-related gene (hERG) potassium channel (Q12809 whole entry, looked up): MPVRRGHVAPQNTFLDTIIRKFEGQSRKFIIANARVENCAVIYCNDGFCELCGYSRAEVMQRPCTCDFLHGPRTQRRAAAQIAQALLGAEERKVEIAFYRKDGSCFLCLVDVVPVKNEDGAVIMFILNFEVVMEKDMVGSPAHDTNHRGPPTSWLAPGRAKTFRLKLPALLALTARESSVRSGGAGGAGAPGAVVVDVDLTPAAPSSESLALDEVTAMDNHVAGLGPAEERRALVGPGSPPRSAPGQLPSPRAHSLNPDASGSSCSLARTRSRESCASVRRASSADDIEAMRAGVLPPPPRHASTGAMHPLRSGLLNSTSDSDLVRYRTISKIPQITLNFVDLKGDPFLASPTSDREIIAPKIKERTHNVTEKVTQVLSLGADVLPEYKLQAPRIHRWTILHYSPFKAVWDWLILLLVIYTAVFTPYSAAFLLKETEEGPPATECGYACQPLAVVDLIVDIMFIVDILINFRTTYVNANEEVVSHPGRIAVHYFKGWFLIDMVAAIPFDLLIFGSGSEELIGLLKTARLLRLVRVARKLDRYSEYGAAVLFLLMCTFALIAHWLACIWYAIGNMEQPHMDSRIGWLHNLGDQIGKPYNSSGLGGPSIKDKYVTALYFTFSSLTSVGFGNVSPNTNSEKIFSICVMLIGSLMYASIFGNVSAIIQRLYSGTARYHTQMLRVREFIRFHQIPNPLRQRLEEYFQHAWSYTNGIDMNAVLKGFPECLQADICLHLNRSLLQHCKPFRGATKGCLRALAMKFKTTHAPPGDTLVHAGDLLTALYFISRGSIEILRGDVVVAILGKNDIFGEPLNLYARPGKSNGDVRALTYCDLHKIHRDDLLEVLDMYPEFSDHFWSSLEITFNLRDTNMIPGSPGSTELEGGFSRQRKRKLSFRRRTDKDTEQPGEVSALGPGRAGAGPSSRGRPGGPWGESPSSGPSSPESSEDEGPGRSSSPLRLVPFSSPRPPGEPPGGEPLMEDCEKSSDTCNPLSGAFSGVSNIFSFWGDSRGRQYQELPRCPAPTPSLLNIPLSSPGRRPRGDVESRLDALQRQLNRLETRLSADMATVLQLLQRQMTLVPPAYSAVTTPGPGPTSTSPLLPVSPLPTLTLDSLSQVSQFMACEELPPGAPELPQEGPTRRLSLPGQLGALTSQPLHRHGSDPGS
row,Structure (SMILES),"hERG current change (%, negative = inhibition) at 10uM [%]"
1,O=C(CCNS(=O)(=O)c1ccc(Br)cc1)NCc1ccc2c(c1)OCO2,-3.3
2,CN(C)S(=O)(=O)c1cccc(NC(=O)c2ccc(OC(F)(F)F)cc2)c1,-27.8
3,COc1ccc(NC(=O)CN2CCN(c3ccc(C)cc3C)CC2)cc1,-60.7
4,Cc1ccccc1CNC(=O)CCC(=O)N1CCOc2ccccc21,7.41
5,CCOC(=O)C1(Cc2ccc(Cl)cc2)CCN(Cc2cnc(N)nc2)CC1,-74.7
6,CCCCc1nnc(NC(=O)CCc2ccccc2)s1,19.3
7,CN(C)CCCN(C(=O)c1ccc2c(c1)CCCC2)c1nc2cc3c(cc2s1)OCO3.Cl,-71
8,Cc1ccc(C)c(S(=O)(=O)N2CCN(CC(=O)Nc3cc(C)on3)CC2)c1,-12.6
9,COc1ccccc1NS(=O)(=O)c1cc(C)ccc1C,4.55
10,CCc1cc(=O)oc2c(C)c(OCC(=O)N3CC[C@@]4(O)CCCC[C@H]4C3)ccc12,-14.6
11,O=C(c1cc(=O)[nH]c2ccccc12)N1CCc2ccccc2C1,11
12,COc1ccc(CN(C)CC(=O)Nc2ccc(N3CCOCC3)cc2)cc1OC,-7.84
13,COc1ccc(S(=O)(=O)N2CCN(CC(=O)Nc3ccccc3OC)CC2)cc1,-5.56
14,CC(Nc1nc(-c2ccccc2O)nc2ccccc12)c1ccccc1 (centres unmarked),5.73
15,O=C(CCCn1c(SCC(=O)NCC2CCCO2)nc2ccccc2c1=O)NCC1CCCO1 (centres unmarked),-5.18
16,Br.CN(/N=C/c1ccncc1)C1=NCCN1,5.06
17,COc1cc(NC(=O)c2cccc(Br)c2)nc(OC)n1,3.34
18,Cc1ccc(CC(=O)N2CCN(Cc3ccccc3)CC2)cc1,4.07
19,Cc1cccc(NC(=S)NC2CC3CCCC(C2)N3Cc2ccccc2)c1C (centres unmarked),-10.4

row,Structure (SMILES),"hERG current change (%, negative = inhibition) at 10uM [%]"
1,COc1ccc(S(=O)(=O)N2CCOCC2)cc1NC(=O)COc1ccccc1OC,22.3
2,CCCNC(=O)C1CCN(S(=O)(=O)c2cccc3nonc23)CC1,-3.97
3,CCOc1cc(NC(=O)c2ccccc2C)c(OCC)cc1NC(=O)C1=Cc2ccccc2OC1,9.99
4,COc1cccc(-c2nnc(SCC(=O)OC(C)C)n2Cc2ccco2)c1,-15.3
5,CCOC(=O)C1CCN(c2ccc([N+](=O)[O-])cc2)CC1,-68.9
6,O=C(COc1cccc(F)c1)NNC(=O)Cc1ccc(S(=O)(=O)N2CCOCC2)s1,-11.9
7,CCOC(=O)CSc1ncnc2c(C(=O)OCC)c3n(c12)CCC3,-62.6
8,COc1ccc(C(=O)NCC(C)NC(=O)c2ccc(OC)c(Br)c2)cc1Br (centres unmarked),4.83
9,O=C(C[C@H]1C(=O)N(C2CCCCC2)C[C@@H]1Cc1ccccc1)Nc1ccccc1,-27.4
10,CCN(CC(=O)Nc1ccccc1SC)Cc1nc2ccccc2c(=O)[nH]1,-23.9
11,Clc1ccc(CSc2nnc(CN3CCOCC3)n2-c2ccccc2)cc1Cl,-74.1
12,COc1ccc(NC(=O)CN2CCN(Cc3ccccc3)CC2)cc1,-52.8
13,CN(C)S(=O)(=O)c1ccc2c(c1)C(=O)c1cc(S(=O)(=O)N(C)C)ccc1CC2,7.08
14,Cc1cc(N)n2nc(C)c(-c3ccccc3)c2n1,-21.9
15,CC1Cc2ccccc2N1CC(=O)NC(c1ccccc1)c1ccccc1.O=C(O)C(=O)O (centres unmarked),19.1
16,O=C(/C=C/c1cccc([N+](=O)[O-])c1)N1CCN(C(=O)c2ccco2)CC1,-64.8
17,Brc1ccc(C2=CSC3=NCCN23)cc1,-29.5
18,Cc1ccc(-c2csc(NC(=O)CSc3nc4ccccc4c(=O)n3CCCN(C)C)n2)cc1,-35.2
19,COC(=O)C1C2C=CC3(CN(c4ccc(Cl)c(F)c4)C(=O)C13)O2 (centres unmarked),4.99

row,Structure (SMILES),"hERG current change (%, negative = inhibition) at 10uM [%]"
1,Cc1c(C(=O)OCC(C)(C)CN(C)C)oc2ccccc12.Cl,-52
2,O=C(O)CN1C(=O)CSc2ccccc21,-30.6
3,COc1ccc(NC(=O)c2cccc(F)c2)cc1Cl,1.72
4,CC(C)c1csc2nc3n(c(=O)c12)CCCCC3,-10.7
5,O=C(N/C(=C\c1ccc(Br)cc1)C(=O)N1CCCC1)c1ccccc1F,-71.8
6,O=C(c1ccc2c(c1)OCO2)N1CCOCC1,17.5
7,CCOC(=O)C1(Cc2cccc(F)c2)CCN(Cc2ccc(COC)o2)CC1,-23.5
8,Cn1cc([C@@H]2C[C@H]3CN(C4CCCC4)C(=O)[C@]34CCCN24)c(-c2ccccc2)n1,-18.5
9,COc1ccc(C(=O)NCCc2nnc(SCC(=O)Nc3ccccc3C(C)C)n2C)cc1,-13.3
10,CC(C)Oc1cccc(C(=O)NC(=S)Nc2cccc(NC(=O)c3ccccc3Cl)c2)c1,-11.9
11,CS(=O)(=O)Oc1ccc(/C=C2\C(=N)N3N=C(CC(=O)N4CCOCC4)SC3=NC2=O)cc1Cl,-2.27
12,O=c1c2c3c(sc2n(CCN2CCCC2)c(=O)n1Cc1ccccc1)CCCCC3,-34.7
13,CCOc1cc(-c2nc3ccccc3s2)ccc1O,4.57
14,O=C(CCc1ccccc1)Nc1ccnn1C1CCN(C/C=C/c2ccccc2)CC1,-72.1
15,CCCC1(CCC)C(=O)NC(=NCc2ccccc2)NC1=O,12.7
16,CCOC(=O)Cn1c(CN2CCN(C(=O)c3ccco3)CC2)nc2c1c(=O)n(C)c(=O)n2C,-13.3
17,O=[N+]([O-])c1ccc(NCCO)c2ncccc12,2.11
18,CCN1C(=O)C(CC(=O)Nc2ccc(OC)cc2)N(CCc2ccc(F)cc2)C1=S (centres unmarked),-6.48
